Most compounds without a hit are left out; they make up all but 11% or so of the library.
HEK cytotox: Cytotoxic Profiling in HEK 293 Cell Line of Diverse Libraries Using Quantitative High-Throughput Screening. HEK 293 viability, ATP luminescence (CellTiter-Glo), 48-72 h. Potency, µM (titrated, usually from 115 µM), for inactives: top-dose activity change, negative = cytotoxicity, actives largely listed as inhibitors. actives 6.6% (n = 94,000). AID 1345083, 2018; note: % is set by controls: 0 for no effect and ±100 for the full control effect; nearly all actives have a fitted effect of over 60% in size
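Viability of HEK 293 cells, plated at 250 cells/well, was judged by cellular ATP after compound treatment for 48 or 72 hr. Luminescence was imaged 10 min after CellTiter-Glo addition at room temperature.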
FLuc inh-1: Firefly luciferase inhibition profiling of diverse chemical library using quantitative high-throughput screening. Luciferin 4-monooxygenase (Photinus pyralis), P08659. purified P. pyralis luciferase, luminescence, biochemical. Potency, µM (highest dose often 115 µM), hits mostly inhibitors. actives 2.5% (n = 76,000). AID 1347043, 2019; note: % is set by controls: 0 for no effect and ±100 for the full control effect; nearly all actives have a fitted effect of over 65% in size
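Purified P. pyralis luciferase (10nM final) in 50mM Tris acetate pH 7.5, 10mM Mg acetate, 0.01% Tween-20, 0.05% BSA with 10uM D-luciferin and 10uM ATP. Compounds titrated qHTS. Luminescence imaged on CCD.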
NPR1 antag: Natriuretic polypeptide receptor (hNpr1) antagonism - Primary qHTS; actives 1.6% (n = 76,000); AID 1347048, 2019; Potency, µM (titrated, usually from 46.3 µM), for the others: at the highest dose activity change, negative = inhibition, actives largely listed as inhibitors; HEK293 hNpr1 GloSensor cGMP, ANP-stimulated luminescence; Atrial natriuretic peptide receptor 1 (Homo sapiens), P16066; calls by dose curve; note: % is set by controls: 0 for no effect and ±100 for the full control effect; nearly all actives have a fitted effect of over 60% in size
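Compound pre-incubated 30 min at room temperature on GloSensor-loaded HEK293 cells stably carrying hNpr1 and the pGS-40F cGMP biosensor. Stimulation uses hNppA at 0.1 nM final; luminescence is taken at baseline and 20 min post-agonist.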
3T3 cytotox: Cytotoxic Profiling in NIH 3T3 Cell Line of Diverse Libraries Using Quantitative High-Throughput Screening; actives 4.3% (n = 94,000); AID 1345082, 2018; Potency, µM (top dose mostly 96.7 µM), without a hit: at the top dose activity change, negative = cytotoxicity, most hits filed as inhibitors; NIH 3T3 viability, CellTiter-Glo ATP luminescence, 48-72 h; note: % is set by controls: 0 for no effect and ±100 for the full control effect; nearly all actives have a fitted effect of over 55% in size
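Cells were seeded at 400 per well, treated with pin-transferred compound, and kept 48 or 72 hr at 37 °C before CellTiter-Glo addition and luminescence imaging of cellular ATP.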
FLuc SDR -ATP: Firefly luciferase (FLuc-C-HiBiT) SDR gain of signal screen - without ATP | shares compounds with FLuc inh-1 | Purified FLuc-C-HiBiT, Nano-Glo HiBiT luminescence, no ATP | Potency, µM (doses to about 32.7 µM), without a hit: top-dose activation (signal gain), actives largely listed as activators | actives 7.8% (n = 1,300) | AID 1963318, 2024; note: nearly all actives have a fitted effect of over 55% in size
FLuc SDR ATP: Firefly luciferase (FLuc-C-HiBiT) SDR gain of signal screen - plus ATP. shares compounds with FLuc inh-1. AID 1963319, 2024. purified FLuc-C-HiBiT + ATP, HiBiT complementation luminescence. actives 8.7% (n = 1,300). Potency, µM (titrated, usually from 32.7 µM), inactives show at the top dose activation (gain of signal), most hits filed as activators;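 note: signal reports ligand binding via conformational change of the enzyme rather than luciferase catalysis; % of control where 0% means no effect; nearly all actives have a fitted effect of over 55% in size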
FLuc inh-2: Firefly luciferase (FLuc-C-HiBiT) enzymatic inhibition screen - Functional assay; Potency, µM (top dose mostly 32.7 µM), for inactives: at the top dose activity change, negative = inhibition, usual class: inhibitors; shares compounds with FLuc inh-1; actives 42% (n = 1,300); purified FLuc-C-HiBiT enzyme, luciferin luminescence; note: % is set by controls: 0 for no effect and ±100 for the full control effect; nearly all actives have a fitted effect of over 70% in size
NPR1 antag cnf: Natriuretic polypeptide receptor (hNpr1) antagonism - Confirmation. shares compounds with NPR1 antag. HEK293 hNpr1 cGMP GloSensor luminescence, ANP-stimulated. Potency, µM (doses to about 57.6 µM), for inactives: at the top dose activity change, negative = inhibition, most hits filed as inhibitors. actives 76% (n = 1,400). AID 1347044, 2019; calls by dose curve; note: nearly all actives have a fitted effect of over 70% in size
Npr2 selectivity: Natriuretic polypeptide receptor (hNpr2) antagonism - Subtype selectivity assay; actives 67% (n = 1,400); AID 1347046, 2019; HEK293 hNpr2 GloSensor cGMP luminescence, CNP-stimulated; Potency, µM (top dose mostly 57.6 µM), for the others: top-dose activity change, negative = inhibition, hits mostly inhibitors; shares compounds with NPR1 antag; calls by dose curve; note: nearly all actives have a fitted effect of over 70% in size
Target sequence (P20594 whole entry, looked up): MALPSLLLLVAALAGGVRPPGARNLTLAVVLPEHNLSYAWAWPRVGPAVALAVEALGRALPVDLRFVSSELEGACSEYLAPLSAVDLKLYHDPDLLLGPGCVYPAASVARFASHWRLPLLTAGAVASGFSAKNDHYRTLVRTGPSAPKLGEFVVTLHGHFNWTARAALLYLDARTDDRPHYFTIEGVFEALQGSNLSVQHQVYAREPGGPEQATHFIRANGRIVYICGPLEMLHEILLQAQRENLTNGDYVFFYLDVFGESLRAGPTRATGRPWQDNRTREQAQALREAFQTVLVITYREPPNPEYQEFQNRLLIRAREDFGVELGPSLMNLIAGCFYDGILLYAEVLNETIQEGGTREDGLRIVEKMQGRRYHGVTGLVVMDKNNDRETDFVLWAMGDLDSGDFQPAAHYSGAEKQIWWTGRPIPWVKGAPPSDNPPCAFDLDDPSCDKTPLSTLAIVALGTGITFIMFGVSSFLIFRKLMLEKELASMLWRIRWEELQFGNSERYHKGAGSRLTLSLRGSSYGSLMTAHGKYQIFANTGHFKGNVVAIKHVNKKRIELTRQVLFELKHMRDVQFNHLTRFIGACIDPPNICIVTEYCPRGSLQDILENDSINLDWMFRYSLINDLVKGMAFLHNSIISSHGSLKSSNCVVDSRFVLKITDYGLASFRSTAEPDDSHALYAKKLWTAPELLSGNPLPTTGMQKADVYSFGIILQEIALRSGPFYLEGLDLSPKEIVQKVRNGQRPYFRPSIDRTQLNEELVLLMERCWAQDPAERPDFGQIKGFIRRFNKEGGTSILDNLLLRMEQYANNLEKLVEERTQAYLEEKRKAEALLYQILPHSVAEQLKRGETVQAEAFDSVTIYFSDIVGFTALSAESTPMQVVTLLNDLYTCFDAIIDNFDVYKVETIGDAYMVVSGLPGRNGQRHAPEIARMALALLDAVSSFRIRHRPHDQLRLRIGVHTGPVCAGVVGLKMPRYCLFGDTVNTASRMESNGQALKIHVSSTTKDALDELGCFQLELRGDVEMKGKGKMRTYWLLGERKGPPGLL
FLuc inh counter: Natriuretic polypeptide receptor (hNpr1) antagonism - Confirmation firefly luciferase (FLuc) inhibition counterscreen; shares compounds with NPR1 antag; purified FLuc enzyme, luminescence, Km substrate; Potency, µM (titrated, usually from 57.6 µM), inactives show at the top dose activity change, negative = inhibition, usual class: inhibitors; actives 0.7% (n = 1,400); AID 1347047, 2019; note: series mostly up to about 58 µM; 0% is about no effect
GloSensor ctrl: Natriuretic polypeptide receptor (hNpr1) antagonism - Counterscreen GloSensor control cell line; shares compounds with NPR1 antag; HEK293 GloSensor cGMP, SNP-stimulated, luminescence; Potency, µM (titrated, usually from 57.6 µM), without a hit: at the top dose activity change, negative = inhibition, hits mostly inhibitors; actives 69% (n = 1,400); AID 1347051, 2019; calls by dose curve; note: % is set by controls: 0 for no effect and ±100 for the full control effect; nearly all actives have a fitted effect of over 70% in size
* = called active by the depositor; [ ] = another dose, or the depositor's remark. Unless noted, calls come from the whole dose curve; as a rule, active = well fitted curve in the direction sought with a large enough effect; inconclusive = small, poorly fitted or top-dose-only effect, or another doubt; inactive = no such curve, though single readings can be large; an effect the other way counts as inactive or inconclusive. Potency is the fitted concentration of half-maximal effect.

What do the screens show for `NCc1cccc(-c2cccs2)c1`?
HEK cytotox: -8.6%[172 µM]; 3T3 cytotox: inconclusive

Results for CNC(=O)CCn1ncc2cc(OCc3ccccc3-c3cccc(O)c3)ccc21 ?
HEK cytotox: 79.4µM*; FLuc inh-1: inconclusive; NPR1 antag: 11.2µM*; 3T3 cytotox: inconclusive; NPR1 antag cnf: 19.8µM*; Npr2 selectivity: 17.7µM*; FLuc inh counter: inconclusive; GloSensor ctrl: 12.5µM*

Results for O=C(NCCc1cccc(Oc2ccccc2)c1)[C@H]1CCC[C@H](O)C1 ?
HEK cytotox: inconclusive; FLuc inh-1: inactive; NPR1 antag: 14.1µM*; 3T3 cytotox: -35.0%; NPR1 antag cnf: 24.3µM*; Npr2 selectivity: 21.7µM*; FLuc inh counter: 0.7%; GloSensor ctrl: 21.7µM*

How did Cc1c(CN(C)c2cc(C3CC(O)C3)nc(N)n2)[nH]c2ccccc12 (centres undefined) do in these assays?
HEK cytotox: -92.7%; FLuc inh-1: inactive; NPR1 antag: 0.631µM*; 3T3 cytotox: inconclusive; NPR1 antag cnf: 0.432µM*; Npr2 selectivity: 0.863µM*; FLuc inh counter: 1.5%; GloSensor ctrl: 0.432µM*

How did COc1ccc(C(=O)Nc2ccccc2-c2nc3ccccc3s2)cc1OC do in these assays?
FLuc SDR -ATP: 13.4%; FLuc SDR ATP: 9.4%; FLuc inh-2: -0.3%

What do the screens show for `C=CCN1C[C@H]2COc3cc(OC)ccc3[C@H]2N(C(=O)Cc2ccccc2)CCC1=O`?
HEK cytotox: -16.8%; 3T3 cytotox: inconclusive

What do the screens show for `CCc1ccc(C(=O)N2CCC(Cc3nc(-c4cccc(OC)c4)no3)CC2)cc1`?
HEK cytotox: 22.4µM*; FLuc inh-1: inactive; NPR1 antag: 3.98µM*; 3T3 cytotox: 39.8µM*; NPR1 antag cnf: 9.68µM*; Npr2 selectivity: 13.7µM*; FLuc inh counter: 1.8%; GloSensor ctrl: 12.2µM*

What do the screens show for `O=C(O)c1ccc(-c2noc(-c3cccc(C(F)(F)F)c3)n2)cc1`?
FLuc SDR -ATP: 11.7%; FLuc SDR ATP: 19.8%; FLuc inh-2: inconclusive

Results for CCCCOc1nc(N)c2[nH]c(=O)n(Cc3cccc(CC(=O)OC)c3)c2n1 ?
FLuc SDR -ATP: 11.0%; FLuc SDR ATP: 6.6%; FLuc inh-2: 2.0%

What do the screens show for `O=C(CCCc1ccccc1)N1CCC(Cc2nc(-c3ccc(F)cc3)no2)CC1`?
HEK cytotox: inconclusive; FLuc inh-1: inactive; NPR1 antag: 7.94µM*; 3T3 cytotox: inconclusive; NPR1 antag cnf: 10.9µM*; Npr2 selectivity: 12.2µM*; FLuc inh counter: 3.1%; GloSensor ctrl: 10.9µM*

How did Cc1ccc(NC(=O)c2oc3ccc4c(c3c2C)C(=O)CC(C)(C)O4)c(C)c1 do in these assays?
FLuc SDR -ATP: 20.0%; FLuc SDR ATP: inconclusive; FLuc inh-2: inconclusive

What do the screens show for `Cc1ccc(NC(=O)C2CCN(c3nc(-c4ccc(C(C)C)cc4)no3)CC2)c(Cl)c1`?
FLuc SDR -ATP: 17.9%; FLuc SDR ATP: inconclusive; FLuc inh-2: inconclusive

How did N#Cc1ccc(CN2CCC3(CC2)CC(c2cccnc2)=NO3)cc1 do in these assays?
HEK cytotox: 79.4µM*; FLuc inh-1: inactive; NPR1 antag: 22.4µM*; 3T3 cytotox: -20.1%[138 µM]; NPR1 antag cnf: 19.8µM*; Npr2 selectivity: 22.2µM*; FLuc inh counter: 0.6%[86.2 µM]; GloSensor ctrl: 17.7µM*

What do the screens show for `COc1ccccc1-c1nnc2ccc(C(=O)NCc3ccccn3)cn12`?
HEK cytotox: 0.8%; 3T3 cytotox: inactive

Results for COc1cccc(C(=O)N2CCCN(c3cc(-c4ccc(C)c(C)c4)[nH]n3)CC2)c1OC ?
HEK cytotox: 39.8µM*; FLuc inh-1: inactive; NPR1 antag: 10µM*; 3T3 cytotox: inconclusive; NPR1 antag cnf: 24.3µM*; Npr2 selectivity: 21.7µM*; FLuc inh counter: -11.4%; GloSensor ctrl: 24.3µM*

What do the screens show for `Fc1ccc(-n2ncc3c(N4CCC(Cc5ccccc5)CC4)ncnc32)cc1`?
FLuc SDR -ATP: 15.1%; FLuc SDR ATP: 7.9%; FLuc inh-2: 1.1%

Source: PubChem
